According to article PMC5540273 (PLoS ONE, 2017):
Several values for one entry are separate records, joined by “and”; a condition that tells them apart may be missing. Equal values may be shown once. Read-outs that look alike come from different tables or passages of the source.

Columns and labels:
CAMKK2 = details: n = 1
CASK = details: n = 1
CDC2L1 = system: T1, CDC2L1; details: n = 1
T1 construct: gene CDK11B

CDC2L2 = details: n = 1
CDC2L5 = system: T2, CDC2L5; details: concentration: 1 μM, replicates: in singlicate; n = 1
T2 construct: gene CDK13

CDK11 = system: T3, CDK11; details: n = 1
T3 construct: gene CDK19

CDK2 = details: n = 1
CDK3 = details: n = 1
CDK4-cyclinD1 = details: concentration: 1 μM, replicates: in singlicate; n = 1
CDK4-cyclinD3 = details: n = 1
[1] = concentration: 1 μM, replicates: in singlicate
[2] = concentration: 1 μM,replicates: in singlicate, 1 µM
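Also: KINOMEscan kinase panel screen.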

SMILES | %Inh (CAMKK2; [1]) | %Inh (CASK; [1]) | %Inh (CDC2L1; [1]) | %Inh (CDC2L2; [1]) | %Inh (CDC2L5) | %Inh (CDK11; [1]) | %Inh (CDK2; [1]) | %Inh (CDK3; [1]) | %Inh (CDK4-cyclinD1) | %Inh (CDK4-cyclinD3; [1]) | %Inh (CAMKK2; [2]) | %Inh (CASK; [2]) | %Inh (CDC2L1; [2]) | %Inh (CDC2L2; [2]) | %Inh (CDK11; [2]) | %Inh (CDK2; [2]) | %Inh (CDK3; [2]) | %Inh (CDK4-cyclinD3; [2])
Cc1nnc(-c2ccc3occ(-c4ccc(S(C)=O)cc4)c3c2)[nH]1 (stereo not drawn) | 14% | 0% | 0% | 0% | 11% | 0% | 2% | 7% | 0% | 2% |  |  |  |  |  |  |  | 
O=S(=O)(c1ccc(-c2ccnc3[nH]ccc23)cc1)N1CCCC1 [GSK846226] | 23% | 5% | 0% | 17% | 0% | 2% | 0% | 1% | 0% | 0% |  |  |  |  |  |  |  | 
Cc1c(Cn2ccn3c(=O)cc(N4CCOCC4)nc23)cccc1C(F)(F)F [GSK2289044] | 18% | 14% | 0% | 13% | 0% | 0% | 0% | 9% | 0% | 0% |  |  |  |  |  |  |  | 
COc1ccc(Nc2nccc(-c3cccc(NC(=O)c4cc5cc(F)ccc5[nH]4)c3)n2)cc1 [GSK1229782] | 29% | 14% | 4% | 24% | 0% | 24% | 17% | 20% | 17% | 0% |  |  |  |  |  |  |  | 
Cc1ccc(-c2cc(-c3c[nH]nc3-c3ccccn3)ccn2)cc1 [GW684088] | 26% | 0% | 0% | 17% | 0% | 16% | 0% | 0% | 28% | 0% |  |  |  |  |  |  |  | 
Cc1csc(-c2nc(Nc3ccncc3)c3ccccc3n2)n1 [GW869640] | 23% | 26% | 0% | 5% | 8% | 7% | 7% | 9% | 11% | 1% |  |  |  |  |  |  |  | 
Clc1cc(Cl)cc(Nc2ccnc(Nc3cc(Cl)cc(Cl)c3)n2)c1 [GSK175726] | 0% | 13% | 5% | 18% | 0% | 19% | 0% | 0% | 0% | 0% |  |  |  |  |  |  |  | 
O=C(Nc1n[nH]c2cc(-c3cccc(F)c3F)ccc12)C1CC1 [SB-733894] | 13% | 30% | 2% | 0% | 8% | 5% | 22% | 0% | 0% | 30% |  |  |  |  |  |  |  | 
Cn1ccc2ncnc(Oc3cccc(C(=O)Nc4ccccc4)c3)c21 | 0% | 5% | 0% | 0% | 0% | 0% | 6% | 1% | 16% | 0% |  |  |  |  |  |  |  | 
CN1C(=O)C(Nc2ccc(Cl)c(C(=O)O)c2)=C(c2ccc(Cl)cc2)C1=O [SB-404290] | 0% | 3% | 0% | 0% | 1% | 0% | 13% | 6% | 0% | 0% |  |  |  |  |  |  |  | 
CCn1c(-c2cccnc2O)nc2cnccc21 [SB-736715] | 0% | 0% | 0% | 0% | 0% | 21% | 0% | 0% | 7% | 0% |  |  |  |  |  |  |  | 
Cc1cc(-c2ccc3c(c2)CC[C@@H](N[C@@H](C)c2ccccc2)C3)cnc1N.Cl [GW412617] | 23% | 0% | 0% | 2% | 0% | 40% | 12% | 6% | 0% | 0% |  |  |  |  |  |  |  | 
COc1ccc(C2=C(Nc3cccc(C(=O)O)c3)C(=O)NC2=O)cc1 [SB-390765] | 7% | 15% | 17% | 13% | 8% | 0% | 12% | 7% | 0% | 0% |  |  |  |  |  |  |  | 
Cc1cccc(-c2nc(Nc3cccc(C(N)=O)c3)c3ccccc3n2)n1 [GW876019] | 0% | 30% | 0% | 2% | 10% | 8% | 0% | 59% | 18% | 0% |  |  |  |  |  |  |  | 
O=C(Nc1n[nH]c2nc(-c3nccs3)c(Br)cc12)C1CC1 [SB-742251] | 0% | 42% | 0% | 0% | 13% | 0% | 81% | 50% | 65% | 25% |  |  |  |  |  |  |  | 
Cc1cccc(-c2cc(Nc3ccncc3)c3ccccc3n2)n1 [GSK223675] | 20% | 0% | 0% | 19% | 0% | 7% | 0% | 0% | 0% | 9% |  |  |  |  |  |  |  | 
COc1ccccc1-c1ccc2c(NC(=O)C3CC3)n[nH]c2n1 [SB-711239] | 0% | 8% | 0% | 3% | 2% | 19% | 0% | 8% | 9% | 0% |  |  |  |  |  |  |  | 
Cc1ccc(NC(=O)Nc2cccc(Cl)c2)cc1-c1ccc(C(=O)Nc2ccncc2)cc1 [GSK1398468] | 25% | 5% | 0% | 22% | 0% | 14% | 33% | 6% | 0% | 11% |  |  |  |  |  |  |  | 

SMILES | %Inh (CAMKK2; [1]) | %Inh (CASK; [1]) | %Inh (CDC2L1; [1]) | %Inh (CDC2L2; [1]) | %Inh (CDC2L5) | %Inh (CDK11; [1]) | %Inh (CDK2; [1]) | %Inh (CDK3; [1]) | %Inh (CDK4-cyclinD1) | %Inh (CDK4-cyclinD3; [1]) | %Inh (CAMKK2; [2]) | %Inh (CASK; [2]) | %Inh (CDC2L1; [2]) | %Inh (CDC2L2; [2]) | %Inh (CDK11; [2]) | %Inh (CDK2; [2]) | %Inh (CDK3; [2]) | %Inh (CDK4-cyclinD3; [2])
Cc1cccc(-c2nc(Nc3ccncc3)c3ccccc3n2)n1 [GW855857] | 7% | 0% | 0% | 0% | 0% | 0% | 0% | 20% | 13% | 0% |  |  |  |  |  |  |  | 
Cc1cccc(-c2nc(Nc3ccc4[nH]ncc4c3)c3ccccc3n2)n1 [GW857175] | 0% | 45% | 12% | 9% | 20% | 0% | 0% | 0% | 23% | 0% |  |  |  |  |  |  |  | 
Cc1cc(NCC(c2ccccc2)c2ccccc2)nc(NCc2ccc(C(F)(F)F)cc2)n1 [GW497681] | 23% | 0% | 0% | 5% | 0% | 0% | 0% | 0% | 0% | 0% |  |  |  |  |  |  |  | 
COc1ccc2nc(-c3cccc(C)n3)nc(Nc3ccncc3)c2c1 [GSK204919] | 0% | 23% | 0% | 0% | 0% | 0% | 0% | 0% | 0% | 0% |  |  |  |  |  |  |  | 
Cl.O=C(Nc1cccc(-c2nn3ncccc3c2-c2ccnc(Nc3cccnc3)n2)c1)c1c(F)cccc1F [GSK312879] | 0% | 22% | 3% | 7% | 0% | 0% | 0% | 19% | 0% | 4% |  |  |  |  |  |  |  | 
CSc1nn2c(=O)cc(N3CCOCC3)nc2n1Cc1cccc(C(F)(F)F)c1C [GSK2363608] |  |  |  |  | 0% |  |  |  | 0% |  | 14% and 0% | 19% and 16% | 3% and 0% | 25% and 0% | 5% and 35% | 6% and 0% | 17% and 0% | 6% and 0%
COc1ccccc1CNC(=O)c1cc(C(=O)c2ccccc2C)c[nH]1 [GSK364507] | 5% | 12% | 0% | 19% | 0% | 15% | 0% | 10% | 0% | 7% |  |  |  |  |  |  |  | 
Cc1ccc(NC(=O)Nc2cc(C(C)(C)C)nn2-c2ccccc2)cc1 [GSK1014915] | 0% | 12% | 31% | 7% | 0% | 62% | 0% | 8% | 0% | 4% |  |  |  |  |  |  |  | 
O=c1cc(N2CCOCC2)nc2n(Cc3cccc(Cl)c3Cl)ccn12 [GSK2286295] | 16% | 9% | 13% | 16% | 0% | 23% | 0% | 0% | 0% | 0% |  |  |  |  |  |  |  | 
O=C(Nc1ccccc1)Nc1cccc(Oc2ccc3nccn3n2)c1 | 0% | 16% | 0% | 5% | 0% | 0% | 0% | 10% | 24% | 0% |  |  |  |  |  |  |  | 
NC(=O)c1nnc2ccccc2c1N | 0% | 36% | 7% | 25% | 11% | 3% | 6% | 19% | 32% | 0% |  |  |  |  |  |  |  | 
COC(=O)c1c(-c2ccccc2)c2cc(OC)ccc2c(=O)n1Cc1ccccc1 | 17% | 0% | 7% | 3% | 0% | 12% | 2% | 10% | 0% | 0% |  |  |  |  |  |  |  | 
CN(C)CCN(C)C(=O)c1cc(-c2ccncc2)c(-c2ccc(Cl)c(O)c2)o1.Cl.Cl [SB-710397] | 0% | 29% | 0% | 0% | 0% | 15% | 0% | 20% | 23% | 9% |  |  |  |  |  |  |  | 
Cc1cccc(-c2nc(-c3ccc(S(C)(=O)=O)cc3)sc2-c2ccnc(NCCc3ccccc3)c2)c1 | 0% | 18% | 6% | 0% | 44% | 0% | 0% | 0% | 0% | 0% |  |  |  |  |  |  |  | 
Cc1cc(N2Cc3ccccc3C2)nc(Nc2ccc(S(=O)(=O)N3CCOCC3)cc2)n1.Cl [GSK1669917] | 0% | 7% | 0% | 23% | 0% | 0% | 0% | 0% | 0% | 0% |  |  |  |  |  |  |  | 
COC(=O)c1c(-c2ccccc2)c2cc(C(=O)O)ccc2c(=O)n1Cc1ccccc1 | 0% | 18% | 0% | 3% | 40% | 0% | 0% | 0% | 0% | 0% |  |  |  |  |  |  |  | 
Cl.Oc1ccc(-c2nc(-c3ccccc3)[nH]c2-c2ccncc2)cc1 [SB-428218] | 15% | 0% | 0% | 5% | 0% | 8% | 0% | 55% | 49% | 2% |  |  |  |  |  |  |  | 
COc1cc2nccc(Nc3ccc(NC(=O)c4ccc(C)cc4)c(O)c3)c2cc1OC.Cl [GW440132] | 32% | 2% | 0% | 3% | 0% | 5% | 0% | 9% | 0% | 0% |  |  |  |  |  |  |  | 
